# Compound activity as filed in PubChem BioAssay.
# Rows were chosen to be rich in hits. Some 14% of all compounds tested hit in one or more screens of this group.
# LASV entry inh – inhibitors of Lassa virus binding or cell entry | Lassa virus pseudotype entry inhibition, cell reporter | Potency, µM (highest dose often 37.9 µM), without a hit: at the highest dose activity change, negative = inhibition, actives largely listed as inhibitors | 1.2% of 300,000 active | AID 540256; calls by dose curve; tested in HEK293 cells; also: potency is read from the fitted curve at half-maximal effect; nearly all actives have a fitted effect of over 50% in size
# HCMV inh – human cytomegalovirus inhibition; HFF cells, HCMV-luciferase reporter, 72 h; active compounds read low; activity change, negative = inhibition, % at 57.5 µM; 4.5% of 410,000 active; in the data active = activity change below about -60%; inconclusive = no clear call, values can overlap the other calls; inactive = above about -39%
#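 Two compound doses tested in HFFs infected with HCMV-luciferase, MOI 1 PFU/cell, 72 h at 37C. Lysate luminescence read with OneGlo; data normalized against buffer-only and 10uM Salinomycin inhibitor controls.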
# Pf growth 48h – inhibits P. falciparum growth in the first generation, 48 h; P. falciparum luciferase growth in erythrocytes, 48 h; Potency, µM (top dose mostly 28.7 µM), inactives show at the top dose activity change, negative = inhibition, hits mostly inhibitors; 5.9% of 310,000 active; AID 504832; also: potency is read from the fitted curve at half-maximal effect
#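 Read-out is firefly luciferase luminescence from an integrated reporter in P. falciparum, so falling signal marks reduced parasite growth. Infected erythrocytes were at 2% hematocrit and 0.1% parasitemia (final) in Albumax-supplemented RPMI 1640.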
# MARV entry inh – inhibitors of Marburg virus binding or cell entry. Marburg virus pseudotyped entry inhibition, cell reporter. Potency, µM (highest dose often 37.8 µM), for inactives: at the highest dose activity change, negative = inhibition, hits mostly inhibitors. 1.8% of 300,000 active; calls by dose curve; tested in HEK293 cells; also: potency is read from the fitted curve at half-maximal effect
# HCV inh – inhibitors of hepatitis C virus infection; Potency, µM (series often up to 41.8 µM), for the others: top-dose activity change, negative = inhibition, actives largely listed as inhibitors; 3.4% of 340,000 active; AID 651820; Huh7.5.1 HCVcc-Cre infection, luciferase reporter, 44 h; also: potency is read from the fitted curve at half-maximal effect
#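 A cell-based infection assay in which seeded cells (1,000 per well) receive test compound after 4 h, are inoculated with HCVcc-Cre at approximately 0.5 moi, and are incubated 44 h before luminescence detection.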
# Pf growth 96h – P. falciparum growth inhibition at 96 hour, primary screen for plastid delayed-death inhibitors; P. falciparum luciferase reporter growth, 96 h; Potency, µM (titrated, usually from 28.7 µM), for inactives: at the top dose activity change, negative = inhibition, most hits filed as inhibitors; 6.9% of 320,000 active; AID 504834; also: potency is read from the fitted curve at half-maximal effect
#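 Delayed-death screen, second-generation endpoint: infected erythrocytes, 2% hematocrit, 0.05% parasitemia final; 96 hours at 37 C, 5% CO2; luciferase detection reagent; luminescence decrease equals reduced growth.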
# Numbers without * were called inactive; ? = inconclusive; . = no result shown; [ ] = dose if it differs, or a comment. Unless noted, calls follow the shape of the dose curve; as a rule, active = well fitted inhibition curve with a large enough effect; inconclusive = small, poorly fitted or top-dose-only effect, or another doubt; inactive = no such curve, though single readings can be large or run the other way. % is scaled to controls: 0 for no effect and ±100 for the full control effect.
SMILES,LASV entry inh,HCMV inh,Pf growth 48h,MARV entry inh,HCV inh,Pf growth 96h
COc1ccc(-c2cc3c(=O)n(CC(=O)NCCCN4CCC(N5CCCCC5)CC4)nc(C)n3n2)cc1,.,?,?,.,?,8.28µM*
CNC(=O)c1ccc(NC(=O)c2cc(S(=O)(=O)N(C)C)ccc2N2CCCC2)cc1,.,-100.2*,?,.,3.6%,?
COc1ccc(N/C(=C(/C(Cl)=C(Cl)Cl)[N+](=O)[O-])n2nnc3ccccc32)cc1OC,.,.,.,.,.,14.7µM*
O=C(c1ccc2c(c1)OCCO2)N1CCCCC1,?,-2.2,24.8%,18.3%,0.5%,-71.8%
CCC(C)Sc1ccc([C@H]2N[C@@](Cc3ccccc3)(C(=O)OC)[C@H]3C(=O)N(CC)C(=O)[C@@H]23)cc1OC (stereo partly specified),.,2.9,3.29µM*,.,6.3%,?
O=C(CNC(=O)c1ccc(Br)o1)Nc1cccc(S(=O)(=O)N2CCOCC2)c1,0.6%,8.4,?,?,-1.0%,?
CN1CCN(CCCOc2ccc(-c3ccccc3)cc2)CC1,?,31.3,?,?,2.82µM*,-7.4%
Cc1ccc(CNC(=O)C2COc3ccccc3C2)cc1 (stereo unspecified),9.0%[46.1 µM],-20.1,.,.,.,.
COc1ccc(NC(=O)c2cc(C3CCCCN3C(=O)OCc3ccccc3)on2)c(C)c1 (stereo unspecified),.,-25.6,.,.,.,.
CCCCn1nc(C(=O)N(CC(C)C)c2c(N)n(CCCC)c(=O)[nH]c2=O)c2ccccc2c1=O,-9.9%,-19.6,-16.0%,7.3%,10.8%,46.1%
Cc1cc(C)c(NC(=O)CNC(=O)Cc2sc(C)nc2-c2ccc(F)cc2)c(C)c1,-3.9%,-3.9,13.1µM*,-5.5%,?,?
COc1ccc(C(C)=O)cc1CSc1nnnn1-c1ccc(O)cc1,.,-30.6,-2.3%,.,-25.2%,-2.6%
O=C(Cc1ccc([N+](=O)[O-])cc1)N1CCN=C1SCc1ccccc1,?,?,?,3.2%,6.0%,-18.1%
Nc1ccc2nc(CCCCCCCCc3nc4ccc(N)cc4[nH]3)[nH]c2c1,.,-13.9,7.38µM*,.,6.7%,6.2%
CCN=c1scc(C)n1/N=C/c1cc(Br)c(O)c(OC)c1,?,?,?,?,?,5.86µM*
Cc1ccc(C(=O)C2CCN(CC(=O)N3CCN(c4ccc(F)cc4)CC3)CC2)cc1,-21.6%[46.1 µM],-69.5*,-20.3%,?,-28.0%,?
Cc1c(NC(=O)c2ccc(-c3ccc([N+](=O)[O-])cc3Cl)o2)c(=O)n(-c2ccccc2)n1C,14.7%[46.1 µM],?,20.1%,14.1%[46.1 µM],-16.8%,9.28µM*
COCc1cc(=O)n2[nH]c(-c3cccs3)cc2n1,12.3%,70.0,?,22.9%,17.0%,214.4%
Cc1nc(-c2ccc(F)cc2)c(CC(=O)NCC(=O)Nc2ccc(F)c(F)c2)s1,.,1.8,?,.,?,?
Cc1ccc(C(=O)NCCc2c[nH]c3ccccc23)c(C)c1,11.2µM*,174.4,108.3%,?,?,234.7%
CC(=O)c1ccc(NC(=O)Cn2nc(C(F)(F)F)c3c2CCCC3)cc1,19.7%[46.1 µM],42.4,.,8.6%[46.1 µM],.,.
CCOC(=O)c1ccc(NC(=O)Cn2cc(C(=O)c3ccc(Cl)cc3)c(=O)c3ccc(C)nc32)cc1,20.4%[46.1 µM],?,.,.,.,.
N[C@@H](Cc1ccc(F)cc1)C(=O)O,-5.4%,-13.6,.,?,-7.8%,.
CN(C)c1ccc(-c2nnn(CC(=O)N3c4ccccc4CCc4ccccc43)n2)cc1,-18.7%,-21.0,2.08µM*,?,-15.1%,-25.3%
O=c1c2ccc(Cl)cc2nc(-c2ccc([N+](=O)[O-])cc2)n1O,?,-97.9*,-0.4%,?,-22.9%,?
Cc1cc(C)c(/C=C/c2onc(C)c2S(=O)(=O)N2CCC(C(=O)Nc3ccc(Cl)c(C(F)(F)F)c3)CC2)c(C)c1,24.7%[46.1 µM],-96.8*,.,.,.,.
COc1ccc(/C=C(/NC(=O)c2ccc(C)cc2)C(=O)N2CCCC2)cc1OC,-10.7%[46.1 µM],-11.1,2.2%,?,-11.7%,-20.5%
